The text below walks through data of the supplement of paper PMC13380429.

Assay [1] relates to Vero E6 infected with SARS-CoV-2. Description: morphology score (similarity to uninfected cells); higher = more like uninfected cells. The following applies: 24 h.
The test system is the same in assay [2]. As to the kind of experiment: SARS-CoV-2 infection rate relative to infected DMSO; higher = more infection, active = 60 or less. The following applies: 24 h.

Regarding `CN1CCN(Cc2ccc(-c3cnc4[nH]cc(-c5ccc6[nH]ccc6c5)c4c3)cc2)CC1` (0.833333 µM), the morphology score in assay [1] was 0.84. Moreover, in assay [2], the SARS-CoV-2 infection rate was 61% (inactive).

As for `Cc1c(N(C)C)c(=O)n(-c2ccccc2)n1C` [amidopyrine] (10 µM), the morphology score in assay [1] is -0.0419. Also, in assay [2], the SARS-CoV-2 infection rate was 110% (inactive).

In assay [1], `COC(=O)[C@H]1[C@H]2C[C@@H]3c4[nH]c5cc(OC)ccc5c4CCN3C[C@H]2C[C@@H](OC(=O)c2cc(OC)c(OC)c(OC)c2)[C@@H]1OC` [reserpine] (10 µM) came in with a morphology score of 0.127. In addition, in assay [2], the SARS-CoV-2 infection rate was 110% (inactive).

The compound `COc1cc2c(c(OC)c1OC)-c1c(cc3c(c1OC)OCO3)C[C@H](C)[C@@](C)(O)C2` [schisandrol-B] (10 µM) yielded a morphology score in assay [1] of -0.0659. Moreover, in assay [2], the SARS-CoV-2 infection rate is 106% (inactive).

In assay [1], `O=S(=O)(O)c1cc(O)ccc1O` [etamsylate] (10 µM) gave a morphology score of 0.0853. The SARS-CoV-2 infection rate in assay [2] is 94.5% (inactive).

`O=C1CC2(CCCC2)CC(=O)N1CCCCNC[C@H]1COc2ccccc2O1` (racemic) (10 µM) came in with a morphology score in assay [1] of -0.0862. Moreover, the SARS-CoV-2 infection rate in assay [2] was 108% (inactive).

The compound `O=C1C=CC[C@@H]2[C@H]3CCCN4CCC[C@@H](CN12)[C@@H]34` [sophocarpine] (10 µM) yielded a morphology score in assay [1] of -0.0321. Moreover, the SARS-CoV-2 infection rate in assay [2] was 112% (inactive).

For the compound `Cc1cccc2c1CC[C@H](CN1CCC(c3c(Cl)cccc3Cl)CC1)C[C@@H]2O` (0.833333 µM), the morphology score in assay [1] is 0.134. Besides, in assay [2], the SARS-CoV-2 infection rate is 98% (inactive).

For the compound `C[C@H](CCC(=O)NCCS(=O)(=O)O)[C@H]1CC[C@H]2[C@@H]3[C@@H](O)C[C@@H]4C[C@H](O)CC[C@]4(C)[C@H]3CC[C@]12C` [ursodeoxycholyltaurine] (10 µM), the morphology score in assay [1] amounted to 0.0842. Further, the SARS-CoV-2 infection rate in assay [2] is 102% (inactive).

For `CC(=O)O[C@@]12CO[C@@H]1C[C@H](O)[C@@]1(C)C(=O)[C@H](O)C3=C(C)[C@@H](O)C[C@@](O)([C@@H](OC(=O)c4ccccc4)[C@H]21)C3(C)C` [10-deacetylbaccatin] (10 µM), the morphology score in assay [1] worked out at 0.18. The SARS-CoV-2 infection rate in assay [2] is 109% (inactive).

Take `CC1(C)C(=O)N(c2ccc(C#N)c(C(F)(F)F)c2)C(=O)N1CCCCO` (10 µM): the morphology score in assay [1] is -0.0623. Moreover, the SARS-CoV-2 infection rate in assay [2] was 100% (inactive).

In assay [1], `Cc1ccc(C(=O)N(CCCN)[C@@H](c2oc3cc(Cl)ccc3c(=O)c2Cc2ccccc2)C(C)C)cc1` (0.833333 µM) showed a morphology score of -0.422. For the same compound, the SARS-CoV-2 infection rate in assay [2] is 115% (inactive).

The compound `O=c1cc(N2CCOCC2)oc2c(-c3cccc4c3sc3ccccc34)cccc12` (0.833333 µM) displayed a morphology score in assay [1] of 0.352. Further, the SARS-CoV-2 infection rate in assay [2] is 68% (inactive).

Compound `COc1ccccc1Oc1c(NS(=O)(=O)c2ccc(C)cn2)nc(-c2ccncc2)nc1OC` (10 µM) returned a morphology score in assay [1] of 0.183. For the same compound, the SARS-CoV-2 infection rate in assay [2] is 85.5% (inactive).

For `O=C(O)[C@H](O)c1ccccc1` [mandelic-acid] (10 µM), the morphology score in assay [1] is -0.0448. The SARS-CoV-2 infection rate in assay [2] is 114% (inactive).

`CC(=O)OCC(=O)[C@@]1(OC(C)=O)[C@@H](C)C[C@H]2[C@@H]3C[C@H](F)C4=CC(=O)C=C[C@]4(C)[C@@]3(F)[C@@H](O)C[C@@]21C` [diflorasone-diacetate] (10 µM) showed a morphology score in assay [1] of 0.0652. In assay [2], the SARS-CoV-2 infection rate was 113% (inactive).

As for `C[C@H]1[C@H](C)CC[C@]2(C(=O)O)CC[C@]3(C)C(=CC[C@@H]4[C@@]5(C)C[C@@H](O)[C@H](O)[C@@](C)(CO)[C@@H]5CC[C@]43C)[C@H]12` [asiatic-acid] (10 µM), in assay [1], the morphology score is -0.135. Moreover, the SARS-CoV-2 infection rate in assay [2] was 108% (inactive).

In turn, `CC(C)CN(C[C@@H](O)[C@H](Cc1ccccc1)NC(=O)O[C@H]1CO[C@H]2OCC[C@H]21)S(=O)(=O)c1ccc(N)cc1` [darunavir] (10 µM) returned a morphology score in assay [1] of 0.156. Also, in assay [2], the SARS-CoV-2 infection rate is 107% (inactive).

In assay [1], `Nc1nc(N)c(N=O)c(OCC2CCCCC2)n1` (10 µM) displayed a morphology score of 0.621. Also, the SARS-CoV-2 infection rate in assay [2] is 54.5% (active).

In assay [1], `CC12CCC(C(=O)N(CCCCN3CCN(c4ccccn4)CC3)C1=O)C2(C)C` (centres undefined) [piricapiron] (10 µM) returned a morphology score of 0.11. Besides, the SARS-CoV-2 infection rate in assay [2] was 103% (inactive).

In assay [1], `O=Cc1cn(Cc2ccc(Cl)cc2)c2ccccc12` [oncrasin-1] (10 µM) showed a morphology score of 0.108. In addition, the SARS-CoV-2 infection rate in assay [2] is 110% (inactive).

On to `CO[C@@H]1[C@H](N(C)C(=O)c2ccccc2)C[C@H]2O[C@]1(C)n1c3ccccc3c3c4c(c5c6ccccc6n2c5c31)C(=O)NC4` [midostaurin] (10 µM), for which the morphology score in assay [1] is -0.108. The SARS-CoV-2 infection rate in assay [2] is 110% (inactive).

Turning to `CCOC(=O)[C@H](CCc1ccccc1)N[C@H]1CS[C@H](c2cccs2)CN(CC(=O)O)C1=O` [temocapril] (10 µM), the morphology score in assay [1] was found to be 0.0304. For the same compound, the SARS-CoV-2 infection rate in assay [2] is 114% (inactive).

In assay [1], `O=C(Nc1ccc(C(F)(F)F)cn1)N1CCN(c2ncccc2C(F)(F)F)CC1` (10 µM) gave a morphology score of 0.0927. In assay [2], the SARS-CoV-2 infection rate is 93.5% (inactive).

For the compound `CCOC(=O)C1=C(C)NC(c2ccccc2)=C(C(=O)OCc2ccc([N+](=O)[O-])cc2)[C@@H]1C#Cc1ccccc1` (10 µM), the morphology score in assay [1] amounted to 0.304. Further, the SARS-CoV-2 infection rate in assay [2] is 89% (inactive).

`Cc1nc(Nc2cnn(C3CCNCC3)c2)nc2c1N(C)C(=O)c1cc3ccccc3cc1N2C` (0.833333 µM) had a morphology score in assay [1] of 0.143. Further, the SARS-CoV-2 infection rate in assay [2] was 104% (inactive).

On to `CC(=O)c1ccc2c(c1)[C@H](NC(=O)c1ccc(F)c(Cl)c1)[C@H](O)C(C)(C)O2` [tonabersat] (10 µM), for which, in assay [1], the morphology score came out at 0.372. Moreover, the SARS-CoV-2 infection rate in assay [2] is 94.5% (inactive).
